Laboratory results published in PubChem BioAssay (NCI).
Compounds without any hit were thinned out: in the full panel of roughly 79,000, 15% have a hit. A number with no mark means an inactive call. Calls of active or inactive are those of the source. Rule as the data show it: active = growth inhibition above about 70%; inactive = the rest.

Columns and labels:
[1] = NCI Yeast Anticancer Drug Screen. Data for the wt1 strain (AID 149);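 also: 0% = growth of vehicle-treated wt1 cultures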; details: S. cerevisiae wt1 strain (SPY 50644) growth inhibition, active compounds read high
Outline: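 Measured: growth of wt1 yeast under compound versus vehicle treatment, reported as inhibition.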

[2] = NCI Yeast Anticancer Drug Screen. Data for the rad50EPP+ strain (AID 151);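 also: 0% = growth of vehicle-treated control cultures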; details: S. cerevisiae rad50 mutant strain, active compounds read high
Outline: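 Yeast strain carrying rad50 alteration (rad50EPP+) exposed to compounds; growth inhibition measured relative to vehicle-treated controls.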

[3] = NCI Yeast Anticancer Drug Screen. Data for the mgt1 strain (AID 153); details: S. cerevisiae mgt1 mutant growth inhibition, active compounds read high
Outline: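 Yeast mgt1 strain (DNA repair/cell-cycle alteration panel) exposed to compounds; growth inhibition measured relative to vehicle-treated controls.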

[4] = NCI Yeast Anticancer Drug Screen. Data for the rad50 strain (AID 155);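 also: 0% = growth of vehicle-only cultures of the same strain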; details: S. cerevisiae rad50 strain growth inhibition, active compounds read high
Outline: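 Growth of the mutant yeast was measured after compound exposure and referenced to vehicle-treated cultures.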

[5] = NCI Yeast Anticancer Drug Screen. Data for the mec2-1 strain (AID 157); details: S. cerevisiae mec2-1 strain, active compounds read high
Outline: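 mec2-1 yeast strain, carrying an alteration in DNA damage repair or cell cycle control, was exposed to compounds; growth inhibition was measured relative to vehicle-treated controls.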

[6] = NCI Yeast Anticancer Drug Screen. Data for the rad14 strain (AID 159);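 also: 0% = growth of vehicle-treated control cultures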; details: S. cerevisiae rad14 strain growth inhibition, active compounds read high
Outline: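 Here, inhibition of yeast growth was measured after compound exposure, using a strain with a genetic defect in DNA damage repair and vehicle-treated cultures as the reference.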

[7] = NCI Yeast Anticancer Drug Screen. Data for the sgs1 mgt1 strain (AID 161);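 also: 0% = growth of cultures given vehicle only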; details: S. cerevisiae sgs1 mgt1 strain, active compounds read high
Outline: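 Growth of a repair-deficient yeast mutant was monitored after compound treatment and expressed as inhibition relative to vehicle-treated cultures.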

[8] = NCI Yeast Anticancer Drug Screen. Data for the CLN2oe strain (AID 163);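 also: 0% = growth of vehicle-only control cultures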; details: S. cerevisiae CLN2oe strain, active compounds read high
Outline: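 Yeast cells carrying a defined cell-cycle control alteration were exposed to test compounds. Growth inhibition was scored against vehicle-treated control cultures.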

[9] = NCI Yeast Anticancer Drug Screen. Data for the bub3 strain (AID 167); details: S. cerevisiae bub3 mutant strain, active compounds read high
Outline: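 Whole-cell yeast assay. The mutant strain was incubated with compounds, and growth inhibition was determined by comparison with vehicle-treated cells.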

[10] = NCI Yeast Anticancer Drug Screen. Data for the wt2 strain (AID 169);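 also: 0% = growth of vehicle-treated yeast cultures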; details: S. cerevisiae wt2 strain growth inhibition, active compounds read high
Outline: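 Yeast cells were exposed to test compounds, and growth inhibition was measured relative to vehicle-treated controls.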

[11] = NCI Yeast Anticancer Drug Screen. Data for the mlh1 strain (AID 171);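 also: 0% = growth of vehicle-treated control cultures of the same strain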; details: S. cerevisiae mlh1 strain growth inhibition, active compounds read high
Outline: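 Yeast carrying a defined genetic alteration in DNA damage repair or cell cycle control were exposed to test compounds. Growth inhibition was measured relative to vehicle-treated controls.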

[12] = NCI Yeast Anticancer Drug Screen. Data for the sgs1 strain (AID 173);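 also: 0% = growth of vehicle-only control cultures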; details: S. cerevisiae sgs1 mutant, active compounds read high
Outline: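 Yeast mutant strains carrying defined defects in DNA damage repair or cell cycle control were exposed to test compounds. Growth inhibition was scored against vehicle-treated controls.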

[13] = NCI Yeast Anticancer Drug Screen. Data for the mlh1 rad18 strain (AID 175); details: S. cerevisiae mlh1 rad18 strain growth inhibition, active compounds read high
Outline: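 Growth inhibition of the yeast strain was measured after compound exposure and expressed relative to vehicle-treated controls. The strain carries defined defects in DNA damage repair.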

[14] = NCI Yeast Anticancer Drug Screen. Data for the rad18 strain (AID 177); details: S. cerevisiae rad18 mutant growth inhibition, active compounds read high
Outline: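 Yeast carrying a defined DNA damage repair alteration were exposed to compounds. Growth inhibition was expressed relative to vehicle-treated controls.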

[15] = at 5.0 µM (retest, dose inferred, filed as 0.5)
[16] = at 50.0 µM (retest, dose inferred, filed as 5.0)

`CCc1nc2ccc(N=Nc3c(O)ccc4ccccc34)cc2[nH]1` gave a growth inhibition ([1]; at 1.2 µM) of 14%, a growth inhibition ([1]; at 3.7 µM) of 10% and a growth inhibition ([1]; at 11.0 µM) of 19%. For the same compound, the growth inhibition ([1]; at 33.0 µM) was 30%, the growth inhibition ([1]; at 100.0 µM) was 96% (active) and the growth inhibition ([2]; at 1.2 µM) was -5%. It also gave a growth inhibition ([2]; at 3.7 µM) of 4%, a growth inhibition ([2]; at 11.0 µM) of 23% and a growth inhibition ([2]; at 33.0 µM) of 63%. The growth inhibition ([2]; at 100.0 µM) was 93% (active), the growth inhibition ([3]; at 1.2 µM) was 0% and the growth inhibition ([3]; at 3.7 µM) was -10%. For the same compound, the growth inhibition ([3]; at 11.0 µM) was -6%, the growth inhibition ([3]; at 33.0 µM) was -2% and the growth inhibition ([3]; at 100.0 µM) was 96% (active). It also gave a growth inhibition ([4]; at 1.2 µM) of 6%, a growth inhibition ([4]; at 3.7 µM) of 6% and a growth inhibition [4, 15] of -23%. It also gave a growth inhibition ([4]; at 11.0 µM) of 8%, a growth inhibition ([4]; at 33.0 µM) of 34% and a growth inhibition [4, 16] of 25%. The growth inhibition ([4]; at 50.0 µM) was 89% (active), the growth inhibition ([4]; at 100.0 µM) was 95% (active) and the growth inhibition ([5]; at 1.2 µM) was 0%. The growth inhibition ([5]; at 3.7 µM) was 7%, the growth inhibition [5, 15] was -49% and the growth inhibition ([5]; at 11.0 µM) was 10%. For the same compound, the growth inhibition ([5]; at 33.0 µM) was 21%, the growth inhibition [5, 16] was 65% and the growth inhibition ([5]; at 50.0 µM) was 93.2% (active). For the same compound, the growth inhibition ([5]; at 100.0 µM) was 93% (active), the growth inhibition ([6]; at 1.2 µM) was -15% and the growth inhibition ([6]; at 3.7 µM) was -29%. For the same compound, the growth inhibition ([6]; at 11.0 µM) was -20%, the growth inhibition ([6]; at 33.0 µM) was 32% and the growth inhibition ([6]; at 100.0 µM) was 93% (active). For the same compound, the growth inhibition [7, 15] was -4%, the growth inhibition [7, 16] was 21% and the growth inhibition ([7]; at 50.0 µM) was 92.5% (active). The growth inhibition ([8]; at 1.2 µM) was 2%, the growth inhibition ([8]; at 3.7 µM) was 1% and the growth inhibition ([8]; at 11.0 µM) was -5%. For the same compound, the growth inhibition ([8]; at 33.0 µM) was 9%, the growth inhibition ([8]; at 100.0 µM) was 95% (active) and the growth inhibition ([9]; at 1.2 µM) was -3%. The growth inhibition ([9]; at 3.7 µM) was -11%, the growth inhibition [9, 15] was -9% and the growth inhibition ([9]; at 11.0 µM) was -18%. The growth inhibition ([9]; at 33.0 µM) was 13%, the growth inhibition [9, 16] was 92% (active) and the growth inhibition ([9]; at 50.0 µM) was 92.2% (active). For the same compound, the growth inhibition ([9]; at 100.0 µM) was 95% (active), the growth inhibition ([10]; at 1.2 µM) was -13% and the growth inhibition ([10]; at 3.7 µM) was 12%. The growth inhibition ([10]; at 11.0 µM) was -5%, the growth inhibition ([10]; at 33.0 µM) was 12% and the growth inhibition ([10]; at 100.0 µM) was 96% (active). The growth inhibition ([11]; at 1.2 µM) was -15%, the growth inhibition ([11]; at 3.7 µM) was -10% and the growth inhibition ([11]; at 11.0 µM) was -18%. For the same compound, the growth inhibition ([11]; at 33.0 µM) was 17%, the growth inhibition ([11]; at 100.0 µM) was 95% (active) and the growth inhibition ([12]; at 1.2 µM) was 1%. The growth inhibition ([12]; at 3.7 µM) was 17%, the growth inhibition ([12]; at 11.0 µM) was 24% and the growth inhibition ([12]; at 33.0 µM) was 57%. For the same compound, the growth inhibition ([12]; at 100.0 µM) was 95% (active), the growth inhibition [13, 15] was -22% and the growth inhibition [13, 16] was 46%. The growth inhibition ([13]; at 50.0 µM) was 90.1% (active), the growth inhibition ([14]; at 1.2 µM) was -8% and the growth inhibition ([14]; at 3.7 µM) was -10%. For the same compound, the growth inhibition ([14]; at 11.0 µM) was 1%, the growth inhibition ([14]; at 33.0 µM) was 21% and the growth inhibition ([14]; at 100.0 µM) was 95% (active).
